Laboratory results published in PubChem BioAssay (Tox21).
Inconclusive results are not listed. A number with no mark means an inactive call. Calls of active or inactive are those of the source. The call rests on the fitted dose curve; in most records, active means well fitted inhibition curve with a large enough effect in the repeat runs; inconclusive means weak or mixed curves; inactive means no such curve, though single readings can be large or run the other way.

target: Cytochrome P450 2C19 (Homo sapiens) (UniProt P33261); experiment: Cytochrome P450 Family 2 Subfamily C Member 19 (CYP2C19) small molecule antagonists: luciferase reporter qHTS assay (AID 1671197); conditions: P450-Glo CYP2C19 enzyme, luciferin luminescence, 1 h; series mostly up to 52.9 µM; activity change, negative = inhibition: at the top concentration; further: nearly all actives have a fitted effect of over 65% in size
Text: National Center for Advancing Translational Sciences [NCATS]
U.S. Environmental Protection Agency [EPA]
National Institutes of Environmental Health Sciences [NIEHS]
National Toxicology Program [NTP]
U.S. Food and Drug Administration [FDA]
Cytochrome P450 (CYP) enzymes are membrane-bound hemeproteins that play a key role in metabolism of drugs and xenobiotics. Evaluation of the effect of chemicals on CYP isozymes is useful to minimize the adverse drug reactions and toxicities in drug development process. Tox21 chemicals were tested for their effect on CYP enzyme activities by using P450-Glo (TM) screening systems (Promega Corporation, Madison, WI). These systems provide a luminescent method containing proluciferin substrates and are converted to luciferin products by CYP isozymes. The luciferin products formed are detected with a luciferin detection reagent, and the amount of light produced is proportional to CYP activity. P450-Glo (TM) CYP2C19 screening system (Catalog. No. V9880) was used to detect the compounds that interfere in CYP2C19 activity. The positive control compound used for CYP2C19 assay is ketoconazole (Sigma-Aldrich, St. Louis, MO).
Tox21 Assay Protocol Summary:
Two ul of enzyme-substrate mix was dispensed into medium binding white/solid 1536-well plates (Greiner Bio-One North America Inc., Monroe, NC) using a BioRaptr Flying Reagent Dispenser (FRD, Beckman Coulter, Brea, CA). Compounds dissolved in DMSO and positive control (ketoconazole) were transferred to the assay plates at 23 nl using a Pintool station (Wako, San Diego, CA). The assay plates were incubated at room temperature for 10 min. Then 2 ul of NADPH regeneration solution was added to each well of the assay plates using an FRD and incubated at 37C for 1 h. The reaction was stopped by adding 4 ul of detection reagent using an FRD and after 20 min incubation at room temperature the luminescence signal was measured using a ViewLux plate reader (Perkin Elmer, Shelton, CT). Data were expressed as relative luminescence units.
On the % scale 0 is the no-effect control and ±100 the full control effect; potency means the concentration at half of the fitted maximal effect.

Chain of Cytochrome P450 2C19 (Homo sapiens) (P33261 whole entry, looked up): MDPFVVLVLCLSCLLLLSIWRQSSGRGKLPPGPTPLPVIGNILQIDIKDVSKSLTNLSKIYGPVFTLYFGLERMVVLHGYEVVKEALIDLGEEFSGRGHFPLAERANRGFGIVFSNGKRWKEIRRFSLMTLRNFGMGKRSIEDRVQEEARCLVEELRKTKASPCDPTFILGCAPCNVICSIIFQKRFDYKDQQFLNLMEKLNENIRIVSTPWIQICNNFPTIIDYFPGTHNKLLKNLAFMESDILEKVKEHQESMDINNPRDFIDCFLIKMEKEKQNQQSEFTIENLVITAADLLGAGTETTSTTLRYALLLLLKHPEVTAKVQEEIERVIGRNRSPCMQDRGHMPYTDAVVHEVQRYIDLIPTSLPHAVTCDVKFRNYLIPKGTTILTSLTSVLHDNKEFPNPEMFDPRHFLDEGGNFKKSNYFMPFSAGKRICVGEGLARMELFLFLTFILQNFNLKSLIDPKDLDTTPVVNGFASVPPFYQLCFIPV

How did the Potency turn out when `Nc1cccc(S(=O)(=O)c2cccc(N)c2)c1` was run?
The Potency was 35.6 µM (active).

For `CCOC(=O)C(F)(F)F`, which “activity change, negative = inhibition” value is on record?
The value was -18.5% [at 115 µM].

`COc1ccnc(CS(=O)c2nc3ccc(OC(F)F)cc3[nH]2)c1OC` (stereo not given) was tested. Which Potency did it give?
Its Potency is 13.8 µM (active).

With `O=C1OC(=O)C2C3C=CC(C3)C12` (stereo not given) as the molecule, how does the “activity change, negative = inhibition” value read?
Its value is -5.37% [at 115 µM].

With `C/C=C/C=C/CO` as the molecule, how does the “activity change, negative = inhibition” value read?
Its value is -1.78% [at 115 µM].

With `CC1(c2ccccc2)OC(C(=O)O)=CC1=O` (stereo not given) as the molecule, how does the “activity change, negative = inhibition” value read?
Its value is 16%.

With `CCCCCCOC(=O)NC(=N)c1ccc(NCc2nc3cc(C(=O)N(CCC(=O)OCC)c4ccccn4)ccc3n2C)cc1` as the molecule, how does the Potency read?
Its Potency is 2.19 µM (active).

For `Cc1ccccc1S(=O)(=O)O`, which “activity change, negative = inhibition” value is on record?
Its value is -18.3% [at 115 µM].

For `O=C1[C@H]2CCCC[C@H]2C(=O)N1CCCCN1CCN(c2nsc3ccccc23)CC1`, which “activity change, negative = inhibition” value is on record?
Its value is -1.93%.

With `CCN(CC)c1ccc(C(=C2C=CC(=[N+](CC)CC)C=C2)c2cc(S(=O)(=O)O)ccc2S(=O)(=O)[O-])cc1` as the molecule, how does the Potency read?
Its Potency is 12.3 µM (active).

For `OCCN1CCN(CCCN2c3ccccc3C=Cc3ccccc32)CC1`, which “activity change, negative = inhibition” value is on record?
Its value is 4.35%.

Which “activity change, negative = inhibition” value does the source give for `CC/C=C\CCOC(=O)CC` here?
The value was -7.34% [at 115 µM].

With `CCCCCCCCO[C@@H]1O[C@H](CO)[C@@H](O)[C@H](O)[C@H]1O` as the molecule, how does the “activity change, negative = inhibition” value read?
Its value is -19.4% [at 115 µM].

For `O=C(Nc1ccccc1)c1ccccc1O`, which Potency is on record?
Its Potency is 22.4 µM (active).

With `CN(Cc1ccc(C(C)(C)C)cc1)Cc1cccc2ccccc12` as the molecule, how does the Potency read?
Its Potency is 8.71 µM (active).

`O=C1c2ccccc2S(=O)(=O)N1CCCCN1CCN(c2ncccn2)CC1` was tested. Which “activity change, negative = inhibition” value did it give?
The value was -8.12%.

For `CN1C[C@H]2c3ccccc3Oc3ccc(Cl)cc3[C@@H]2C1`, which “activity change, negative = inhibition” value is on record?
The value was 13.2%.

For `C[C@@H]1C[C@H]2[C@@H]3CCC4=CC(=O)C=C[C@]4(C)[C@@]3(F)[C@@H](O)C[C@]2(C)[C@@]1(O)C(=O)COC(=O)c1ccncc1`, which Potency is on record?
Its Potency is 17.4 µM (active).

`ClCCOCCOCCCl` was tested. Which “activity change, negative = inhibition” value did it give?
Its value is 1.52% [at 115 µM].

With `CCCCC/C=C\C/C=C\CCCCCCCC(=O)NC(C)c1ccccc1` (stereo not given) as the molecule, how does the Potency read?
The Potency was 4.9 µM (active).

Which “activity change, negative = inhibition” value does the source give for `Nc1c(CC(=O)O)cccc1C(=O)c1ccc(Br)cc1` here?
Its value is -3.28%.

`OCCNCc1ccccc1` was tested. Which Potency did it give?
The Potency was 44.8 µM (active).

How did the “activity change, negative = inhibition” value turn out when `CCC(C)c1cc(C(C)(C)C)c(O)c(C(C)(C)C)c1` (stereo not given) was run?
Its value is -0.343% [at 115 µM].

How did the Potency turn out when `CC(CC=O)c1ccccc1` (stereo not given) was run?
Its Potency is 15.9 µM (active).

How did the Potency turn out when `Brc1c2ccccc2cc2ccccc12` was run?
The Potency was 35.9 µM (active).

For `Nc1ccc(N)c2c1C(=O)c1ccccc1C2=O`, which Potency is on record?
The Potency was 22.4 µM (active).

With `O=C(OCCc1ccccc1)c1ccccc1` as the molecule, how does the Potency read?
Its Potency is 12.6 µM (active).

Which “activity change, negative = inhibition” value does the source give for `Cc1cccc(C)c1NC(=O)CN(CC(=O)O)CC(=O)O` here?
Its value is 18.9%.

For `O=C(O)CC(=O)C(=O)O`, which Potency is on record?
The Potency was 56.6 µM (active).

How did the “activity change, negative = inhibition” value turn out when `CNC(=O)CN(CCN(CCN(CC(=O)[O-])CC(=O)NC)CC(=O)[O-])CC(=O)[O-].O.[Gd+3]` was run?
Its value is 5.51%.

How did the Potency turn out when `Clc1ccc(Cn2c(CN3CCCC3)nc3ccccc32)cc1` was run?
Its Potency is 0.776 µM (active).

`CCCCC(CC)COC(=O)CCCCCCCCC(=O)OCC(CC)CCCC` (stereo not given) was tested. Which “activity change, negative = inhibition” value did it give?
The value was -16.4% [at 115 µM].

With `COc1cc(Cl)ccc1Oc1ccc(Cl)cc1Cl` as the molecule, how does the Potency read?
Its Potency is 1.23 µM (active).

How did the “activity change, negative = inhibition” value turn out when `CC(C)(CO)[N+](=O)[O-]` was run?
Its value is -13.4% [at 115 µM].

`Cc1ccc(C(=O)Oc2ccc(C(O)CNC(C)(C)C)cc2OC(=O)c2ccc(C)cc2)cc1` (stereo not given) was tested. Which “activity change, negative = inhibition” value did it give?
The value was 0.793%.

`CCn1cc(C(=O)O)c(=O)c2cnc(N3CCNCC3)nc21` was tested. Which “activity change, negative = inhibition” value did it give?
Its value is 33.6%.

`NS(=O)(=O)c1ccc(N2CCCCS2(=O)=O)cc1` was tested. Which “activity change, negative = inhibition” value did it give?
Its value is 5.92%.

Which “activity change, negative = inhibition” value does the source give for `NCC(=O)CCC(=O)O` here?
The value was -7.25%.

With `CCOC(=O)C1=C[C@]2(CC)CCCN3CCc4c(n1c1ccccc41)[C@@H]32` as the molecule, how does the “activity change, negative = inhibition” value read?
Its value is -24.6%.

Which Potency does the source give for `CCOc1ccc(N)c([N+](=O)[O-])c1` here?
The Potency was 35.6 µM (active).
